Tau ThT inhib: inhibitors of human tau fibril formation, thioflavin T binding | recombinant tau K18 P301L, heparin-induced fibrillization, ThT fluorescence | Potency, µM (titrated, usually from 57.4 µM), for the others: at the highest dose activity, negative = inhibition, hits mostly inhibitors | 2.1% of 270,000 active | AID 1460; note: nearly all actives have a fitted effect of over 55% in size
Target sequence (P10636 561-689 P618L limits assumed): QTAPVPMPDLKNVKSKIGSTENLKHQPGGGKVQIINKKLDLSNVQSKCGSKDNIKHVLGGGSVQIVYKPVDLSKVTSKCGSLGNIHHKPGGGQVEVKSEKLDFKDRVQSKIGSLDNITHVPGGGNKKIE
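Using a mix of unlabeled (15 uM) and Alexa 594-labeled (0.24 uM) tau K18 P301L, heparin-triggered fibrillization over 6 hr at 37 C was scored by ThT fluorescence.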
TRb-SRC2 inh: TRbeta-SRC2 interaction inhibition; TRbeta-SRC2 peptide binding, fluorescence polarization; receptor liganded with 1 µM T3; 0.065% of 280,000 active; AID 1469; P10828; Potency, µM (top dose mostly 106 µM), without a hit: top-dose activity change, negative = inhibition, most hits filed as inhibitors;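 note: plate controls were bound peptide for no effect and peptide without receptor for full effect; nearly all actives have a fitted effect of over 50% in size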
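Decrease in fluorescence polarization of 20 nM Texas Red SRC2 coactivator peptide flagged inhibition of its binding to 0.6 uM TRb LBD; 1 uM T3 included, incubation 5 hr, ex 555/em 632 nm.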
Tau fibril FP: blocks human tau fibril formation measured by polarization; K18 P301L tau heparin fibrillization, Alexa594 FP, 6 h; Potency, µM (titrated, usually from 57.7 µM), without a hit: at the top dose activity, negative = inhibition, hits mostly inhibitors; 0.39% of 280,000 active; note: nearly all actives have a fitted effect of over 55% in size
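K18 P301L tau (15 uM unlabeled/0.24 uM Alexa 594-labeled, final) + compound + heparin 20 uM final; 100 mM NaOAc pH 7; 6 hr 37 C; ThT 30 uM final added, 1 hr RT; FP ex 555/em 632 nm.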
TexasRed fluor: alters Texas Red total fluorescence, flagging assay interference | TRb/SRC2 Texas Red total fluorescence interference | 0.29% of 280,000 active | Potency, µM (series often up to 106 µM), for inactives: top-dose fluorescence change, negative = quenching; active = well fitted curve in either direction with a large enough effect; inconclusive = small, poorly fitted or top-dose-only effect
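Human TRβ ligand-binding domain (0.6 uM) and Texas Red SRC2 peptide (20 nM) in Tris buffer with 1 uM T3 and 5% DMSO were incubated with pinned compound for 5 hr at ambient temperature. Total fluorescence was computed as S + 2P (555/632 nm).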
Tau fluor cs: counter-screen for tau fibril formation inhibitors | AID 1463 | Potency, µM (series often up to 57.7 µM), inactives show top-dose activity change, negative = decrease | tau K18 P301L (four-repeat tau fragment) Alexa594 fluorescence, heparin fibrillization | 0.93% of 280,000 active; note: nearly all actives have a fitted effect of over 55% in size
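Human K18 P301L tau (15 uM unlabeled plus 0.24 uM Alexa 594-labeled, final) in 100 mM sodium acetate pH 7 was mixed with compound and 20 uM heparin and incubated 6 hr at 37 C.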
GoLoco inh red: blocks human Gai1 binding to RGS12 GoLoco peptide, red readout. P63096. Gai1:RGS12 GoLoco peptide FP, rhodamine, 10 min. Potency, µM (titrated, usually from 61.6 µM), inactives show top-dose activity, negative = inhibition, actives largely listed as inhibitors. 0.44% of 230,000 active; active = well fitted inhibition curve with a large enough effect, not every such curve was filed as active; inactive = no such curve, though single readings can be large or run the other way; note: nearly all actives have a fitted effect of over 30% in size
Target sequence (P63096 whole entry, looked up): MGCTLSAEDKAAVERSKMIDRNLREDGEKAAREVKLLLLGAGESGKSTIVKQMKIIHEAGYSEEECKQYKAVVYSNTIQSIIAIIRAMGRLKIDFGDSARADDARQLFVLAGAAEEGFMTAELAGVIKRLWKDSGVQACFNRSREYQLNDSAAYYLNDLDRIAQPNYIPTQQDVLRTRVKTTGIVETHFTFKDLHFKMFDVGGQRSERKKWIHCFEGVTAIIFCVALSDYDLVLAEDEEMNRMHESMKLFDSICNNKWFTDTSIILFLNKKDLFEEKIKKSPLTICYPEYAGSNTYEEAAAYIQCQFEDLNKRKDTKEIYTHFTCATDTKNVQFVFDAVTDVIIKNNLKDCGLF
Active calls of the source: *; u = inconclusive; x = not tested or not shown; [ ] = remark or other dose. In the library only some 3.2% were active in any assay of this set; here they are far more common. Unless noted, calls come from the whole dose curve; as a rule, active = well fitted curve in the direction sought with a large enough effect; inconclusive = small, poorly fitted or top-dose-only effect, or another doubt; inactive = no such curve, though single readings can be large; an effect the other way counts as inactive or inconclusive. Unless noted, % is set by controls: 0 for no effect and ±100 for the full control effect; potency is the fitted concentration of half-maximal effect.

SMILES	Tau ThT inhib	TRb-SRC2 inh	Tau fibril FP	TexasRed fluor	Tau fluor cs	GoLoco inh red
O=C(/C=C/c1ccccc1Cl)c1ccccc(=O)c1O	14µM*	-3%	u	-1%	-25%	17%
O[C@@H]1COC2[C@@H](O)CO[C@@H]21 (stereo partly specified)	x	-23%	x	u	x	x
CCCc1ccc(Oc2c(-c3ccc(O)c(C)c3O)n[nH]c2C)cc1	28µM*	5%	u	1%	13µM*[quencher]	-2%
CC12C=C(/C=C/c3ccc(F)cc3)C(C)(C1)C(c1ccc(F)cc1)CC2=O (stereo unspecified)	-16%[11.5 µM]	4%[11.2 µM]	6%[11.6 µM]	1%[11.2 µM]	-18%[11.6 µM]	x
C[C@H]1Cc2c(-c3ccccc3)nc3c(c2CO1)CN(C(=O)NCc1ccco1)CC3	-7%[11.5 µM]	5%[11.2 µM]	-1%[11.6 µM]	-3%[11.2 µM]	-6%[11.6 µM]	0%[14.2 µM]
CCN(CC)S(=O)(=O)c1cccc(NC(=O)C2SC(=Nc3ccc(C)cc3C)C(C(=O)NC(C)COC)=C2N)c1 (stereo unspecified)	-14%	-13%	0%	0%	25µM*[quencher]	10%
CCN(CC)c1ccc(NC(=O)c2sc3nc4c(cc3c2N)CN(C)CC4)cc1	1.3µM*	-4%	u	6%	u	x
NS(=O)(=O)c1ccc(N=Nc2c(O)ccc3ccccc23)cc1	1.1µM*	-13%	0%	-4%	-26%	11%
CCCCCCC(O)CCCCCCCCCCC(=O)O (stereo unspecified)	x	4%[201 µM]	x	-1%[201 µM]	x	x
CC(=O)c1ccc(N2CCN(C(=O)Nc3ccc(F)cc3)CC2)cc1	-11%	-1%	-3%	1%	3%	2%
CC(=O)Nc1ccc(SCCN2CCN(CC(C)C)CCC2=O)cc1	x	7%	x	-1%	x	x
COc1ccc2c(c1)[N+](=O)C(/C(C)=N/NC(N)=S)=C(C)[N+]2=O	x	x	x	x	x	5%[14.2 µM]
Cc1ccc2occ(CC(=O)N(Cc3ccc(Cl)cc3)Cc3ccco3)c2c1	u	u	-13%	0.35µM*[quencher]	-24%	x
CCOP(=O)(OCC)/C(=N/OC(=O)c1cccc([N+](=O)[O-])c1)C(N)=O	0%	-7%	0%	-7%	1%	-113%
O=C(/C=C/c1ccc(Cl)c([N+](=O)[O-])c1)Nc1ccc(N2CCCC2)cc1	0.89µM*	-14%	-4%	-1%	18µM*[quencher]	-15%
CN(C)c1ccc(C(=O)Nc2sc(Nc3ccccc3)nc2C(N)=O)cc1	1.1µM*	-4%	-1%	-2%	11µM*[quencher]	x
COc1ccccc1N1CCN(C(=O)CCc2nnc3n(C)c(=O)c4sccc4n23)CC1	-10%	u	-5%	22µM*[quencher]	-9%	x
COc1cccc(C(=O)CC2c3c(c(Br)c4c(c3OC)OCO4)CCN2C)c1 (stereo unspecified)	-6%	4%	-1%	-1%	-2%	-3%
COc1ccc(C=Nc2c(O)ccc3ccccc23)cc1OC	x	x	x	x	x	32%[14.2 µM]
COc1ccc(N=N/C(=C\O)C(=O)c2ccco2)cc1	8.9µM*	-6%	4%	-5%	u	8%
Cc1cc(C(=O)N/N=C/c2cccs2)n[nH]1	4%	-6%	u	-1%	10%	3%
CC(=O)OCC(NC(=O)C(COCc1ccccc1)NC(=O)OC(C)(C)C)C1OC(n2cc(F)c(=O)[nH]c2=O)C(OC(C)=O)C1OC(C)=O (stereo unspecified)	x	-1%	x	-2%	x	x
O=[N+]([O-])c1ccc(NCCO)c(OCCO)c1	x	2%	x	-2%	x	1%
CCOc1ccccc1NC(=O)C1CCN(S(=O)(=O)c2ccc3[nH]c(=O)ccc3c2)CC1	2%	-2%	u	-27%	1%	x
CCOC(=O)CSc1nc2cc(OCC)ccc2cc1C#N	16µM*	0%	0%	-4%	-23%	75%
SMILES	Tau ThT inhib	TRb-SRC2 inh	Tau fibril FP	TexasRed fluor	Tau fluor cs	GoLoco inh red
CN(C)C(=O)c1ccc(-c2nc(NCc3cccnc3)c3ccccc3n2)cc1	-2%	-2%	-4%	-4%	0%	-2%
CC(C)COc1ccc(/C=C2/Sc3ccccc3C2=O)cc1	4.5µM*	4%	12%	0%	-5%	64%
C=CCn1c(N)c(C(=O)NCC2CCCO2)sc1=S (stereo unspecified)	0%	-2%	-6%	0%	-1%	8%
O=C(N/N=C/c1c[nH]c2ccccc12)c1sc2ccccc2c1Cl	u	6%	-3%	-7%	8.9µM*[quencher]	1%
CCCSc1nnc(Nc2ccccc2C)s1	-4%	-7%	3%	-4%	-7%	3%
Cc1ccc(NC(=S)N/N=C/c2ccc([N+](=O)[O-])s2)cc1	5µM*	-4%	u	-3%	16µM*[quencher]	135%
CC(C)[C@H](NC(=O)[C@H](CC(=O)O)NC(=O)CNC(=O)[C@@H](N)CCCN=C(N)N)C(=O)O	x	-2%	x	0%	x	x
O=C1C(=O)N(Cc2ccc(Cl)c(Cl)c2)c2ccccc21	14µM*	0%	-4%	-1%	-27%	12%
C=CCn1c(O)c(C2=c3ccccc3=NC2=O)s/c1=N/c1nccs1	u	-7%	u	-6%	u	27%
COc1ccccc1[C@H]1C(c2cccc(Cl)c2)=NN(c2ccccc2)[C@@H]1CO	-17%[81.4 µM]	5%	u	-1%	20µM*[quencher]	11%
O=C(Nc1nc(-c2cccnc2)cs1)c1ccc([N+](=O)[O-])cc1	u	1%	1%	2%	u	-5%
O=C(NCCn1cc(SCc2ccccc2Cl)c2ccccc21)c1cccs1	-26%	11%	u	-6%	3.2µM*[quencher]	x
CCOC(=O)/C=C/C(=O)Nc1cccc([N+](=O)[O-])c1	1%	6%	7%	1%	2%	-26%
N#Cc1c(NC(=O)c2ccccc2Cl)n(Cc2ccccc2)c2nc3ccccc3nc12	14µM*	u	u	-14%	-29%	118%
COc1ccccc1CN1C(=O)C(=O)c2cccc(C)c21	-14%	-3%	4%	1%	-4%	x
COc1ccc(N2C(=O)CC(Sc3ccccc3C(=O)O)C2=O)c([N+](=O)[O-])c1 (stereo unspecified)	14µM*	0%	-8%	-8%	u	-22%
Cc1cccc(NC(=S)NCCSc2ccc(Cl)cc2)c1	-18%	1%	u	-1%	10µM*[quencher]	17%
O=c1c(Cl)c(Cl)cnn1Cc1nnc(-c2ccc(Cl)cc2)o1	28µM*	-19%	u	-1%	-16%	8%
N#CC1=C(N)n2c(s/c(=C\c3cccs3)c2=O)=C(C#N)C1c1cccs1 (stereo unspecified)	u	5%	-7%	-6%	-28%	x
Fc1ccc(N=C2NN=C(c3cc(F)ccc3F)CS2)cc1	13µM*	-5%	u	u	u	20%
CCOC(=O)C1(C)/C(=N/Nc2ccccc2OC)C(=O)C(=O)N1c1ccccc1 (stereo unspecified)	16µM*	-10%	-11%	-3%	-15%	28%
CCc1ccc2oc(-c3ccc(OC)cc3)cc(=Nc3c(C)n(C)n(-c4ccccc4)c3=O)c2c1	11µM*	5%	9%	-1%	-30%	-3%

Compound activity: PubChem BioAssay, National Center for Advancing Translational Sciences (NCATS)
